Screening results from PubChem.
WT yeast gro inh – growth inhibition of WT strain, primary screen, mitochondrial fusion inhibitor project, WT and mutant strains, chemical genetic. inhibition, % at 10 µM. AID 1362, 2008. mitochondrial fusion phenotypic screen. actives 2.1% (n = 190,000); in the data active = inhibition above about 58%; tested in S. cerevisiae
Ins promoter up – insulin promoter activators in MIN6 cells, imaging, high-content screening, mouse beta cells | MIN6 insulin promoter-GFP reporter; stronger effect = higher value | z-score at 5 µM | actives 0.3% (n = 190,000) | AID 1625, 2009;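 active = z-score above 3 at 5 µM with at least 500 cells counted in the well; inconclusive = wells under 500 cells, flagged as cytotoxic or low count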
Cl transport mod – KCC2 cotransporter modulators, thallium flux, primary screen, cell-based, HEK293 KCC2, FluoZin-2 fluorescence, MLSMR | Solute carrier family 12 member 5 (Homo sapiens), Q9H2X9 | KCC2 cells, thallium flux FluoZin-2 fluorescence | B-score of Tl+ flux slope (higher = more flux/activation; lower = inhibition) at 10 µM | actives 2.2% (n = 190,000);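 active = thallium flux slope and its plate-corrected score both differing from the plate sample mean at a set confidence after two filtering rounds, in either direction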;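 also: slope of fluorescence scaled to starting intensity during 10 to 20 s after thallium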
Insulin prom inh – inhibitors of insulin promoter-driven GFP, primary screen, imaging, TRM-6 cells (human fetal islet line), eGFP reporter, cell count. reporter expression induced with tamoxifen. inhibition, % at 2 µM. actives 0.9% (n = 130,000). AID 1273, 2008;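 active = inhibition above the mean plus 3 SD, with well images judged a real hit on visual review, cut at about 60% in these data, passing the limit was not always enough; inconclusive = inhibition over the cutoff but images rejected on review; inactive = inhibition not above the cutoff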
ROMK mod – ROMK potassium channel modulators, primary screen, cell-based, thallium flux, MLSMR library. ATP-sensitive inward rectifier potassium channel 1 (Homo sapiens), P48048. actives 2% (n = 130,000). Tet-inducible ROMK, thallium flux fluorescence; actives lie on both sides. B-score at 10 µM;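 active = signal ratio slope over the read window, or its plate-corrected B-score, at least 3 SD from the plate mean, either direction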;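 also: B-score of the F/F0 ratio slope over 7 to 12 s after thallium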
Lmaj promast – Leishmania major promastigote growth inhibition, primary screen; actives 9% (n = 200,000); inhibition, % at 10 µM; Leishmania major promastigotes, resazurin fluorescence viability; AID 1063, 2008; in the data active = inhibition above about 50%;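 also: promastigotes grown with compound for 44 hours at 28 °C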
* hit, by the source's call; ? = inconclusive; . = no result given. A selection: hits, their analogues and other compounds. The true share with any hit is near 12%.

SMILES	WT yeast gro inh	Ins promoter up	Cl transport mod	Insulin prom inh	ROMK mod	Lmaj promast
Cc1onc(-c2ccccc2)c1C(=O)Nc1nnc(COc2ccc(Cl)cc2)s1	63*	0.29	-0.011	23	.	-5
O=C(/C(=C/O)N=Nc1ccccc1)c1cccs1	3	0.65	1.5	43	0.64	83*
Fc1ccc(N/N=C(/c2ccccc2)c2ccccn2)cc1	51	-0.22	1	17	-0.69	-4
CC(=O)c1cccc2c(O)c(C3=Nc4ccccc4C3=O)[nH]c12	26	.	-1.3	-206	-0.69	99*
CCCCC(=O)C1CCN(Cc2ccccc2)CC1	4	-0.34	0.6	9	-0.26	67*
CCSc1nnc(NC(=O)c2nc3nc(C)cc(C)n3n2)s1	0	0.04	-1.7	.	0.4	-9
CCOc1ccc(NC(=S)N(CCc2c(C)[nH]c3ccc(C)cc23)Cc2cccnc2)cc1	5	-0.12	0.022	-24	-0.25	100*
Cc1cc(C(=O)COC(=O)[C@H](C)NC(=O)c2ccco2)c(C)n1Cc1ccco1	-7	-0.3	-0.077	.	-0.5	4
O=C(/C=C/c1cccs1)Nc1ccc(N2CCOCC2)c(S(=O)(=O)Nc2ccccc2Cl)c1	-9	-0.57	0.092	17	.	99*
C=CCc1cc(Cl)ccc1OCCNCCOC	12	.	.	.	-2.8	95*
COC(=O)Nc1cc(C)nc2ccccc12	4	-0.06	-0.27	64	.	55*
CC(=O)N1c2ccccc2C2(O)N=C(C)SC12 (centres undefined)	5	0.21	0.44	24	-0.23	13
CCOC(=O)N1CCN(CC(O)COc2ccccc2C(C)C)CC1 (centres undefined)	3	0.42	.	12	1.6	70*
CC(C)c1nc(SCC(=O)c2ccccc2)c2c(=O)n(C)c(=O)n(C)c2n1	0	-0.56	0.48	.	.	1
CCCCC(=O)NC(=S)Nc1cccc(NC(=O)c2ccccc2)c1	7	0.71	-1.3	.	0.16	98*
CN1CCN(NC(=S)Nc2ccc(OC(F)F)cc2)CC1	3	-0.56	-0.16	.	0.083	27
COC(=O)c1cc(NC(=O)Cc2cc(OC)c(OC)c(OC)c2)cc(C(=O)OC)c1	5	-0.35	-0.65	-33	0.19	2
CCOC(=O)c1c(-c2ccccc2)csc1NC(=O)CSc1ccccc1	-8	0.03	-0.064	.	1.3	1
CCOc1ccc2nc(SC3CC(=O)N(c4ccc(C)cc4)C3=O)sc2c1 (centres undefined)	29	0.53	.	.	.	-7
S=c1[nH]nc(CSc2nc3ccccc3s2)n1C1CCCCC1	17	0.72	30*	0	.	7
CCOC(=O)C1CCN(Cc2ccc(O)c(OC)c2)CC1	0	.	-0.15	.	.	84*
Cc1cccc(NC(=O)c2ccc([N+](=O)[O-])s2)c1C	5	0.25	-0.5	20	0.019	100*
C/C(=N\NC(=S)NC1CCCCC1)c1ccc(Cl)c(Cl)c1	.	0.44	0.28	.	.	.
Cc1cccc(CN(CC(=O)N/N=C/c2cccs2)S(=O)(=O)c2ccc(Cl)cc2)c1	50	0.75	0.94	-34	.	93*
Cc1nn(CC(N)=O)c(=O)c2ccccc12	-3	-2.5	.	18	-0.13	100*
SMILES	WT yeast gro inh	Ins promoter up	Cl transport mod	Insulin prom inh	ROMK mod	Lmaj promast
CSc1nnc(C)c(=O)n1COC(=O)c1ccccc1	-9	-0.16	0.0075	33	0.28	1
CC(=O)N1CCc2cc(Br)cc(S(=O)(=O)NCCCN3CCC(C)CC3)c21	3	-0.23	-0.0087	46	.	99*
COc1cc(C(=S)N2CCCC2)ccc1O	24	-0.32	.	.	0.38	1
COc1ccc([N+](=O)[O-])cc1NS(=O)(=O)c1cc(C(=O)O)ccc1OC	.	0.08	-0.33	.	.	.
COc1ccc(CCNC(=O)c2sc3ccccc3c2Cl)cc1OC	-2	0.34	-0.098	.	.	13
Cc1cc(C)c(OCC(=O)Nc2nnc(-c3ccco3)o2)c(C)c1	59*	0.9	-0.83	.	0.57	-2
COc1ccc(NC(=O)C(=O)NNC(=O)c2cccs2)c(OC)c1	-7	-0.38	11*	.	0.65	9
CCCn1c(=O)n(N)c2ccccc21	-1	0.25	0.17	-27	0.68	-7
CCCCSc1c(C)c2cc3c(cc2[nH]c1=O)OCO3	4	-1.3	0.78	35	.	22
O=C(Cc1ccc(Cl)cc1)Oc1cccc2cccnc12	-11	0.06	0.039	-67	0.28	97*
O=C(O)C1C2C=CC(C2)C1C(=O)NCc1ccc2c(c1)OCO2 (centres undefined)	-8	0.54	0.6	35	0.98	-5
O=C(Nc1ccc(F)cc1)N1CCCN(c2ccc(C(F)(F)F)cn2)CC1	.	0.15	-0.95	.	-0.077	.
O=C(NCCC1=CCCCC1)C(=O)NCC1OCCCN1S(=O)(=O)c1cc(F)ccc1F (centres undefined)	-24	-0.32	0.46	-64	-0.57	4
Cc1cc(C)cc(NS(=O)(=O)c2ccc(NC(=O)C3CCCCC3C(=O)O)cc2)c1 (centres undefined)	2	0.21	0.71	24	0.28	50
Oc1cccc(NC(=S)Nc2cccnc2)c1	-2	1.4	1.4	18	0.21	44
O=C(CCN1CCC(c2ccccc2)C1)c1ccccc1 (centres undefined)	0	.	0.33	-7	.	48
COCCN1CCCC(CNCc2cn(C)nc2-c2ccc(Oc3ccccc3)cc2)C1 (centres undefined)	9	0.07	0.53	.	-1.5	95*
O=C(CSc1nnc(NC(=O)C2CC2)s1)NCc1ccco1	8	0.32	-1.7	26	.	59*
Cc1cccc(C)c1NC(=O)COC(=O)COc1ccc2c(C)cc(=O)oc2c1	-10	0.2	0.48	60*	-0.11	-5
Cc1[nH]nc2c1C(c1ccsc1C)C(C#N)=C(N)O2 (centres undefined)	-1	-0.56	-1.1	-6	-3.3	77*
COC(=O)c1cc2ccsc2n1Cc1nc(-c2ccc(Cl)cc2)oc1C	20	0.72	0.24	.	.	99*
COc1ccc(NC(=O)COC(=O)c2c3c(nc4ccccc24)CCCC3)cc1	8	0.36	-0.48	53	.	94*
COc1ccccc1C(=O)N1CCN(C(=O)COc2cccc(C)c2)CC1	-8	-0.21	-0.36	-26	.	-3
CCOc1ccc(NC(=O)COC(=O)C2(C)CC2(Cl)Cl)c([N+](=O)[O-])c1 (centres undefined)	57	0.22	-0.56	.	-1.5	-1
Cn1c(=O)c(C(=O)CN2CCN(S(=O)(=O)c3ccccc3)CC2)c(N)n(Cc2ccccc2)c1=O	-7	-0.61	-0.6	-57	0.92	71*
